Assay outcomes from PubChem.
Sampled rows, rich in hits. Any-hit rate of the full collection: about 2.1%.
FUS suppressor: suppressors of FUS proteinopathy in yeast | S. cerevisiae FUS-expressing, growth rescue, OD600, 24 h | Potency, µM (doses to about 76.6 µM), hits mostly activators | actives 0.24% (n = 390,000); also: nearly all actives have a fitted effect of over 55% in size
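S. cerevisiae expressing FUS from galactose induction served as the toxicity model. Growth after 24hr at 30C, read as absorbance at 600 nm, indicates suppression of toxicity; compounds dosed at several concentrations.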
TDP43 rescue: TDP-43 toxicity inhibition in yeast; TDP-43 expressing yeast growth rescue, BacTiter-Glo, 24 h; Potency, µM (series often up to 46.1 µM), hits mostly activators; actives 1.8% (n = 410,000); also: nearly all actives have a fitted effect of over 50% in size
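Readout is BacTiter-Glo luminescence of cell growth, so inhibitors register as activators. TDP-43-expressing yeast at OD600=0.02 in galactose medium, after raffinose pregrowth to mid-log, were incubated with compound for 24 hr at 30 deg C.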
aSyn rescue: inhibitors of alpha-synuclein toxicity in yeast. AID 652106. Potency, µM (series often up to 46.1 µM), actives largely listed as activators. Yeast expressing alpha-synuclein, growth rescue, BacTiter-Glo, 24 h. actives 0.14% (n = 370,000); also: nearly all actives have a fitted effect of over 65% in size
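Readout is rescue of growth in alpha-synuclein-expressing yeast, so inhibitors of toxicity appear as activators. Growth after 24 hr at 30 deg C in galactose medium is quantified by luminescence.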
TSG101-PTAP inh: blocks PTAP/TSG101 interaction to inhibit HIV-1 budding | AID 493005 | Potency, µM (highest dose often 115 µM), usual class: inhibitors | Q99816 | Fluorescence polarization, FITC-PTAP peptide / Tsg101 binding | 340,000 tested, under 10 active; active = well fitted inhibition curve with a large enough effect in the main read-out, with a control signal flat, not every such curve was filed as active; inconclusive = small, poorly fitted or top-dose-only effect, or effect the other way, or a change in a side signal; inactive = no such curve, though single readings can be large or run the other way
Target sequence (Q99816 whole entry, looked up): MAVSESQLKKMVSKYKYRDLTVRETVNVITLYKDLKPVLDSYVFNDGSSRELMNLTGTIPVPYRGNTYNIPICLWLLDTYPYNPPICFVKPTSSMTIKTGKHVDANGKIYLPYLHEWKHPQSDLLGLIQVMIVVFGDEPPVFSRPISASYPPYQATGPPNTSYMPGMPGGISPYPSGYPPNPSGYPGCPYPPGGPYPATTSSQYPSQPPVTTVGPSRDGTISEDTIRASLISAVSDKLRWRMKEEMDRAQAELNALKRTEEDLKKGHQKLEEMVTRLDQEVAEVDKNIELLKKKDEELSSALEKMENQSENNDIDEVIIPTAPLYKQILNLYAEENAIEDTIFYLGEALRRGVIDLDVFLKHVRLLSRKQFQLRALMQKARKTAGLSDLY
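Compounds were pin-transferred onto Tsg101 binding domain (10 uM final) in HEPES pH 7.5 buffer, then FITC-PTAP peptide was added at 50 nM final. After 20 min at RT, polarization reported peptide displacement across a qHTS concentration series.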
Abeta yeast res: compounds reversing amyloid beta toxicity in yeast; Potency, µM (series often up to 46.1 µM), hits mostly activators; yeast expressing A-beta42, growth rescue, OD600, 48 h; response scale: 0% DMSO, 100% iron-clioquinol control; actives 0.063% (n = 410,000); AID 1347071; also: nearly all actives have a fitted effect of over 55% in size
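Yeast growth medium received pinned compounds, then yeast cells expressing toxic A-beta were added; plates incubated at 30 C for 48 hr. Growth read as absorbance at 600 nm, normalized to DMSO and equimolar FeCl3 plus clioquinol controls.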
Each line names hits and unclear results; the compound was inactive in the other large screens. Unless noted, calls follow the shape of the dose curve; as a rule, active = well fitted curve in the direction sought with a large enough effect; inconclusive = small, poorly fitted or top-dose-only effect, or another doubt; inactive = no such curve, though single readings can be large; an effect the other way counts as inactive or inconclusive.

CCCCCCCCN1C(=O)[C@@H](CC(=O)N2CCOCC2)C[C@@]2(C(=O)OC)C1=C[C@H](C(C)C)O[C@@H]2C1CC1	FUS suppressor 8.9µM (no result: TDP43 rescue, aSyn rescue, TSG101-PTAP inh, Abeta yeast res)
CCOC(=O)/C(=N/Nc1ccc(OC)cc1)N1CCCc2ccccc21	TDP43 rescue 13µM
Cc1ccc(SCc2nc(-c3cccnc3)no2)cc1	TDP43 rescue 17.8µM
CCOc1ccc(NC(=O)CN(c2cccc(C(F)(F)F)c2)S(C)(=O)=O)cc1	TDP43 rescue 12.6µM
O=C(N/N=C/c1sc(N2CCOCC2)nc1-c1ccccc1)c1ccccc1Cl	none
CCCCOCCCNC(=O)C[C@H]1C[C@@]2(C(=O)OCC)CCCC3=C2N(CCC3)C1=O	none (no result: TDP43 rescue, aSyn rescue, TSG101-PTAP inh, Abeta yeast res)
COc1ccc2oc(-c3ccccc3)c(C(=O)O)c2c1	none
O=C(CC1C(=O)OCCN1Cc1ccccc1)Nc1cccc(C(F)(F)F)c1 (centres undefined)	TDP43 rescue 18µM (no result: aSyn rescue, TSG101-PTAP inh)
O=C(NC(=S)Nc1ccc(S(=O)(=O)NC2CCCCC2)cc1)c1cccs1	FUS suppressor inconclusive, TDP43 rescue 22µM, aSyn rescue inconclusive, Abeta yeast res inconclusive
CC(C)(C)c1ccc(S(=O)(=O)NC(=O)C2(C)CCN2C(=O)C2(c3ccccc3)CC2)cc1 (centres undefined)	TDP43 rescue 17.8µM (no result: TSG101-PTAP inh)
CCOc1ccc(C(=O)CC(NCc2cccs2)C(=O)O)cc1 (centres undefined)	aSyn rescue 11µM
C#CCOCCOCCOCCNc1nc(N2CCN(C(=O)CCCCCCCCCCNC(=O)[C@H](CCCCN)n3cc(C[C@@H](C)CC)nn3)CC2)nc(N2CCN(C(=O)CCCCCCCCCCNC(=O)[C@H](CCCCN)n3cc(C[C@@H](C)CC)nn3)CC2)n1	FUS suppressor inconclusive
O=C(Nc1ccc(F)c(Cl)c1)C1CCCN(c2cnccn2)C1 (centres undefined)	TDP43 rescue inconclusive, aSyn rescue inconclusive
OC(c1ccccc1)c1nc(-c2ccc3c(c2)OCO3)cs1 (centres undefined)	TDP43 rescue 20µM, aSyn rescue 11.2µM (no result: TSG101-PTAP inh)
CCCCCCCSc1nsc(N)n1	TDP43 rescue 12.6µM
O=Cc1c(NCc2ccccc2F)c2ccccc2[nH]c1=O	TDP43 rescue 11.2µM
COc1ccccc1C(=O)N1CCC(Oc2cccnc2)CC1	none (no result: TDP43 rescue, aSyn rescue, TSG101-PTAP inh, Abeta yeast res)
COc1ccc(C(C)=O)cc1COC(=O)c1c(C)noc1C	TDP43 rescue 16µM
COC(=O)CSc1nnc(-c2n[nH]c3c2CCC3)n1N	none (no result: TDP43 rescue, aSyn rescue, TSG101-PTAP inh, Abeta yeast res)
CCCCN1C(=O)C(CC(=O)NCCc2ccccn2)CC(C(=O)N(CC)CC)=C1C (centres undefined)	none (no result: TSG101-PTAP inh)
CNC(=S)N/N=C1\CC(c2ccccc2)Oc2ccccc21 (centres undefined)	TDP43 rescue 22.4µM
C=CCn1c(C)cc(C(=O)COC(=O)c2cncc(Br)c2)c1C	TDP43 rescue 20µM
COC(=O)N1C(=O)[C@@](c2ccccc2)(C2CCCCC2)N1C(=O)OC	TDP43 rescue 17.8µM
CCOC(=O)C1CCCN(C(=O)c2sc3nc(-c4ccc(F)cc4)cn3c2C)C1 (centres undefined)	TDP43 rescue 8.9µM (no result: FUS suppressor)
Cc1cc(S(=O)(=O)c2ccc(Cl)cc2)nc(S(=O)(=O)c2ccc(Cl)cc2)c1C#N	TDP43 rescue 3.55µM (no result: TSG101-PTAP inh)
Cc1ccc(-n2c(=O)c3c(c4cc(C)ccc4n3C)n(CC(=O)Nc3c(C)cccc3C)c2=O)cc1	none (no result: aSyn rescue, TSG101-PTAP inh)
Cc1ccc(OCc2nc(-c3ccccn3)n[nH]2)cc1	TDP43 rescue 12.6µM, aSyn rescue inconclusive, Abeta yeast res inconclusive
COC(=O)N1C(=O)[C@](c2ccccc2)(C(C)C)N1C(=O)OC	TDP43 rescue 10µM
Cc1cc(-c2ccccc2)n2nc(C)c(C#N)c2n1	TDP43 rescue 16µM
CCN1C(C(=O)c2ccccc2)=C(OC(=O)COc2ccc(C)cc2)c2ccccc2S1(=O)=O	TDP43 rescue inconclusive (no result: aSyn rescue, TSG101-PTAP inh)
O=C(Nc1ccc(F)c(Cl)c1)C1Cc2c(-c3ccc(Cl)cc3)ccnc2O1 (centres undefined)	FUS suppressor inconclusive, TDP43 rescue 35µM, aSyn rescue inconclusive (no result: TSG101-PTAP inh)
O/N=C(\COc1ccccc1O)c1ccccc1	Abeta yeast res inconclusive
CCOc1ccc(-c2nc(CSCC(=O)N3CCN(c4ccc(F)cc4)CC3)c(C)o2)cc1	none (no result: aSyn rescue, TSG101-PTAP inh)
CCn1nc(C)c2c(-c3ccccc3)cc(=O)n(C(C)C(=O)NCc3ccccc3OC)c21 (centres undefined)	FUS suppressor inconclusive, TDP43 rescue 10µM (no result: aSyn rescue, TSG101-PTAP inh)
COc1ccc(OC)c(C(=O)Nc2c(O)ccc3ccccc23)c1	FUS suppressor inconclusive, TDP43 rescue 11µM
Clc1ccc(Nc2nc(C3CC3)cs2)cc1	TDP43 rescue 14µM
C/C(=N/NS(=O)(=O)c1ccc(Cl)cc1)c1cccc(NC(=O)c2ccc(Cl)cc2Cl)c1	TDP43 rescue 12.6µM
O=C(Cc1cccc(C(F)(F)F)c1)OCN1C(=O)c2ccccc2C1=O	TDP43 rescue 35µM
CC(=O)N1c2ccccc2C(=O)C1N1CCN(c2ccccc2F)CC1 (centres undefined)	TDP43 rescue 35µM, Abeta yeast res inconclusive (no result: aSyn rescue, TSG101-PTAP inh)
O=c1ccc(C(F)(F)F)cn1Cc1cc(=O)n2ccsc2n1	none
Oc1ccc(N=Nc2ccccc2)cc1	TDP43 rescue 17.8µM
COc1ccc2oc(-c3ccccc3)c(C(N)=O)c2c1	TDP43 rescue 13µM
Cc1cc(C)c(S(=O)(=O)c2ccc(Cl)cc2)c(Cl)n1	TDP43 rescue inconclusive
COC(=O)[C@]12C[C@H](CC(=O)NCC3CCCCC3)C(=O)N(Cc3cccc4ccccc34)C1=C[C@H](C1CCCC1)O[C@@H]2C	FUS suppressor 32µM (no result: TDP43 rescue, aSyn rescue, TSG101-PTAP inh, Abeta yeast res)
Cc1nc(-c2ccc(Br)cc2)ccc1C(=O)O	TDP43 rescue 15.8µM (no result: FUS suppressor)
COC(=O)c1ccc(OCCOc2ccccc2)cc1	none
O=C(NCCc1ccc(Cl)cc1)c1cnc2sc(N3CCOCC3)nn2c1=O	none (no result: aSyn rescue, TSG101-PTAP inh)
CCCC1(c2ccccc2)NC(=O)N(CC(=O)c2[nH]c(C)c(C(=O)OCC)c2C)C1=O (centres undefined)	FUS suppressor 22.4µM
CCCc1cc(=O)oc2cc3oc(C)c(C)c3cc12	none (no result: FUS suppressor)
COC(=O)[C@]1(Cc2ccccc2)N[C@H](c2ccc(-c3ccccc3)cc2)[C@@H]2C(=O)N(C)C(=O)[C@@H]21	none
O=C(COC(=O)CCS(=O)(=O)c1ccc(F)cc1)NC1CCCCC1	none
CCN1C(=O)[C@H]2[C@@H](c3ccc(-c4ccc(Cl)c(Cl)c4)c(OC)c3)N[C@@](C)(C(=O)OC)[C@H]2C1=O	none
CCCc1nc(SCC(=O)c2ccccc2)c2c(=O)n(C)c(=O)n(C)c2n1	TDP43 rescue 14.1µM, aSyn rescue inconclusive
Cc1ccc(-n2nc3c(N4CCC(C(=O)N5CCCCC5)CC4)nnc(C)c3c2C)cc1	none (no result: aSyn rescue, TSG101-PTAP inh)
COc1cccc(Oc2cnc(N)nc2-c2ccc(OC)cc2O)c1	TDP43 rescue 10µM
CCn1nc(C)c2c(-c3ccccc3)cc(=O)n(C(C)C(=O)Nc3cccc(F)c3)c21 (centres undefined)	FUS suppressor inconclusive (no result: aSyn rescue, TSG101-PTAP inh)
